In the supplement of paper PMC12636033:
± gives the standard deviation of the averaged measurements. In all, about 33,000 sequences were measured (“E-score (rank enrichment, -0.5 to 0.5)”: median about -0.0028, highest 2% from about 0.23 on). Shown is part of a subset that was picked to be rich in the highest values.

system: 2Sb-muMax20 (muMax20 with two 1,3-bis(methyl)benzene Cys staples, A13C/A17C and Q88C/A92C, C-terminal Lys); assay: PBM 8-mer E-score (E-score (rank enrichment, -0.5 to 0.5)); higher = stronger preferential binding
Description: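 Protein binding microarray (universal PBM chip covering all 10-mers in fixed probe flanks) with chemically synthesized human Max(13-93) bHLH-LZ analogs (not full-length Max) bearing noncanonical residues (hArg, Tha, Aib, Nle at 65) and aromatic Cys staples. Read-out per 8-mer (and its reverse complement): E-score (rank-based enrichment, -0.5 to 0.5) and Z-score of median probe intensity.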

Row | Sequence | PBM 8-mer E-score
1 | AGGCCACT | 0.129 ± 0.0082
2 | ACCCAAGC | -0.0166 ± 0.044
3 | TAGACCCA | 0.243 ± 0.021
4 | CAACGATA | 0.0514 ± 0.023
5 | GGGGCTAA | 0.0894 ± 0.033
6 | AAACAAAC | 0.0967 ± 0.0062
7 | CGTGCACG | 0.357 ± 0.019
8 | AGAGCGTA | 0.00302 ± 0.045
9 | ATAGTAAA | 0.233 ± 0.068
10 | GCCATCAC | -0.154 ± 0.0083
11 | ACTATAAG | 0.0622 ± 0.044
12 | AACGAGGA | 0.239 ± 0.015
13 | AAGTGCCC | 0.0017 ± 0.086
14 | AATTTCGT | 0.0796 ± 0.033
15 | ATACAAAA | 0.296 ± 0.014
16 | GTAGGGGA | 0.24 ± 0.067
17 | TGGGTACA | -0.0341 ± 0.055
18 | CGAACAAG | -0.08043 ± 0.00071
19 | ATATTAGC | 0.125 ± 0.041
20 | TGATTGCA | 0.2879 ± 0.0004
21 | GAACGTGA | 0.00502 ± 0.1
22 | CATTTATA | 0.137 ± 0.013

Row | Sequence | PBM 8-mer E-score
23 | GCATGTAC | 0.172 ± 0.024
24 | ATTGTTTG | 0.106 ± 0.05
25 | ACTATTAA | 0.176 ± 0.026
26 | AACAAAAT | 0.275 ± 0.042
27 | CAAATTCG | 0.000655 ± 0.064
28 | AGATGTAT | 0.181 ± 0.031
29 | ACCGGGCA | -0.237 ± 0.053
30 | ATGAATGA | 0.181 ± 0.035
31 | ACCCCAAA | 0.2008 ± 0.0017
32 | CGCTATTA | -0.0606 ± 0.018
33 | CAGGCAAG | -0.0204 ± 0.051
34 | GCTGCACA | -0.179 ± 0.029
35 | ACCGAGAG | -0.0606 ± 0.0036
36 | GTTAACTA | 0.207 ± 0.1
37 | TAGCTTCA | 0.122 ± 0.05
38 | ATAGATAG | 0.204 ± 0.051
39 | ATTTTGTA | 0.271 ± 0.013
40 | ATCGGCCC | 0.0612 ± 0.096
41 | AGAGCAAA | -0.124 ± 0.036
42 | AGTAAGTA | 0.126 ± 0.027
43 | GACTGAGC | -0.267 ± 0.057
44 | ATATGCCG | -0.076 ± 0.083

Row | Sequence | PBM 8-mer E-score
45 | AACGTTAC | 0.0258 ± 0.019
46 | CGTGGGAC | 0.0245 ± 0.068
47 | AATAAGTG | 0.17 ± 0.066
48 | CCCCCACG | 0.0751 ± 0.11
49 | TATCATAA | 0.181 ± 0.012
50 | GACGTGGC | -0.00165 ± 0.017
51 | AATGTATA | 0.269 ± 0.02
52 | GGGTGGGA | 0.314 ± 0.026
53 | GTCGCGGA | -0.206 ± 0.07
54 | ATCACGTA | 0.163 ± 0.032
55 | CTACCGAC | -0.0505 ± 0.014
56 | TAAAGCAA | 0.2878 ± 0.0008
57 | TCACGGGA | -0.0219 ± 0.047
58 | ACAGTCAC | 0.0067 ± 0.018
59 | CTAAAGCC | 0.0237 ± 0.016
60 | GTTAATGA | 0.148 ± 0.06
61 | CCATATGC | 0.125 ± 0.064
62 | CCCAAGTA | 0.209 ± 0.045
63 | TGGTATAA | 0.239 ± 0.0046
64 | CTGTCTCC | -0.098 ± 0.04
65 | AATCAAAC | 0.16 ± 0.021
66 | ATTGTGTC | 0.0993 ± 0.063

Row | Sequence | PBM 8-mer E-score
67 | CGTCCACG | -0.0278 ± 0.092
68 | ATTCATAG | 0.0979 ± 0.039
69 | GCACGGTA | -0.226 ± 0.0061
70 | AAGGTCCT | -0.112 ± 0.078
71 | GAGCAACC | -0.0186 ± 0.037
72 | GGAAATAC | -0.0227 ± 0.051
73 | CTACTTTA | -0.0218 ± 0.0086
74 | TAACCGTA | 0.179 ± 0.033
75 | GGCCCGCC | -0.185 ± 0.11
76 | CGGATTTA | -0.0345 ± 0.005
77 | CCATGTGA | 0.109 ± 0.036
78 | CCACCCCA | 0.275 ± 0.1
79 | ACCCACGT | 0.35 ± 0.025
80 | CGCCTCAA | 0.0117 ± 0.0089
81 | AAACGACC | 0.115 ± 0.032
82 | CTTACTAC | 0.202 ± 0.032
83 | GTAATTGA | 0.0929 ± 0.019
84 | AATATCGT | 0.091 ± 0.0052
85 | GCTGTGCA | -0.0668 ± 0.075
86 | ATAAGGAC | -0.0224 ± 0.047
87 | ATCCACAA | 0.0617 ± 0.059
88 | ATGCTTCG | 0.00498 ± 0.0021
